Source: PubChem BioAssay (Tox21)
“And” between values parts separate entries of the source, which are not always exact repeats. Identical values can stand only once. Inconclusive results are not listed. The source made the active and inactive calls. Unless noted, calls come from the whole dose curve; as a rule, active = well fitted curve in the direction sought with a large enough effect in the repeat runs; inconclusive = weak or mixed curves; inactive = no such curve, though single readings can be large; an effect the other way counts as inactive or inconclusive.

Columns and labels:
[1] = qHTS assay to identify small molecule antagonists of the estrogen related receptor (ERR) signaling pathway from Tox21 library (AID 1224848); note: nearly all actives have a fitted effect of over 50% in size
Procedure, shortened: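 Cells: ERR line, 2,000/well; 6 h preincubation 37 C/5% CO2. Cpd in DMSO via pin tool; 18 h, 37 C. ONE-Glo, 30 min RT, luminescence.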

[2] = qHTS assay to identify small molecule agonists of the estrogen related receptor (ERR) signaling pathway from Tox21 library (AID 1224849; calls by dose curve; note: nearly all actives have a fitted effect of over 15% in size); details: ERR reporter cell line, ONE-Glo luciferase, 18 h; at 92.4 µM (top of the series)
Procedure, shortened: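 ERR reporter cell line (NTP) seeded, rested 6 h at 37 C/5% CO2, then pinned with Tox21 compounds in DMSO. After 18 h at 37 C, ONE-Glo luciferase luminescence was read following 30 min at room temperature.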

[3] = qHTS RealTime-Glo MT Cell Viability Assay in HEK293 cells - 32 hour (AID 1224868); note: top concentration of the series differs between compounds; nearly all actives have a fitted effect of over 50% in size
Procedure, shortened: (§1)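 Viability tracked continuously by luminescence as live cells reduce a prosubstrate for NanoLuc; HEK293 cells preincubated 5 h, compound-treated at 37 C, and read at 0, 8, 16, 24, 32 and 40 h.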

[4] = A CellTox Green Cytotoxicity Assay to monitor cytotoxicity in HEK293 cells - 0 hour (AID 1224869); note: nearly all actives have a fitted effect of over 50% in size
Procedure, shortened: (§2)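 HEK293 cells premixed with CellTox Green dye were seeded at 600 cells/well and left 5 h at 37 C/5% CO2 before pin transfer of 23 nL compound in DMSO. Fluorescence from dye bound to dead-cell DNA was read during 40 h treatment.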

[5] = qHTS RealTime-Glo MT Cell Viability Assay in HepG2 cells - 40 hour (AID 1224870); note: nearly all actives have a fitted effect of over 50% in size
Procedure, shortened: (§3)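 HepG2 cells mixed with RealTime-Glo MT reagents (NanoLuc plus cell-permeant prosubstrate) were seeded at 600 cells/well, incubated 5 h at 37 C/5% CO2, then pinned with compounds in DMSO; nonlytic luminescence tracked viability during 40 h treatment.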

[6] = A CellTox Green Cytotoxicity Assay to monitor cytotoxicity in HEK293 cells - 40 hour (AID 1224871); note: nearly all actives have a fitted effect of over 45% in size
Procedure, shortened: as §2

[7] = qHTS RealTime-Glo MT Cell Viability Assay in HEK293 cells - 16 hour (AID 1224872)
Procedure, shortened: as §1

[8] = qHTS RealTime-Glo MT Cell Viability Assay in HepG2 cells - 8 hour (AID 1224873); note: nearly all actives have a fitted effect of over 55% in size
Procedure, shortened: as §3

[9] = qHTS RealTime-Glo MT Cell Viability Assay in HEK293 cells - 40 hour (AID 1224874); details: RealTime-Glo luminescence; max response: active compounds read low; note: nearly all actives have a fitted effect of over 50% in size
Procedure, shortened: (§4)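 HEK293 cells mixed with RealTime-Glo reagents (NanoLuc plus cell-permeant prosubstrate) at 600 cells/well, preincubated 5 h at 37 C/5% CO2, then given 23 nL compound in DMSO. Nonlytic luminescence from viable cells was read at 0, 8, 16, 24, 32 and 40 h.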

[10] = A CellTox Green Cytotoxicity Assay to monitor cytotoxicity in HEK293 cells - 24 hour (AID 1224875); note: nearly all actives have a fitted effect of over 45% in size
Procedure, shortened: as §2

[11] = A CellTox Green Cytotoxicity Assay to monitor cytotoxicity in HepG2 cells - 16 hour (AID 1224876); note: nearly all actives have a fitted effect of over 45% in size
Procedure, shortened: (§5)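 HepG2 cells were seeded together with the CellTox Green dye at 600 cells/well, left 5 h at 37 C/5% CO2, then given compounds in DMSO. Fluorescence from dye bound to dead-cell DNA was read repeatedly over 40 h of treatment at 37 C.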

[12] = qHTS RealTime-Glo MT Cell Viability Assay in HepG2 cells - 32 hour (AID 1224877); note: nearly all actives have a fitted effect of over 55% in size
Procedure, shortened: (§6)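 Viability was tracked continuously by NanoLuc luminescence from prosubstrate reduced by living HepG2 cells, at successive time points over 40 h of compound exposure. Cells with reagent were preincubated 5 h at 37 °C before compound addition.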

[13] = A CellTox Green Cytotoxicity Assay to monitor cytotoxicity in HepG2 cells - 24 hour (AID 1224878); note: nearly all actives have a fitted effect of over 45% in size
Procedure, shortened: as §5

[14] = A CellTox Green Cytotoxicity Assay to monitor cytotoxicity in HepG2 cells - 40 hour (AID 1224879); note: nearly all actives have a fitted effect of over 40% in size
Procedure, shortened: as §5

[15] = qHTS RealTime-Glo MT Cell Viability Assay in HEK293 cells - 0 hour (AID 1224880)
Procedure, shortened: as §4

[16] = A CellTox Green Cytotoxicity Assay to monitor cytotoxicity in HEK293 cells - 32 hour (AID 1224881); note: nearly all actives have a fitted effect of over 40% in size
Procedure, shortened: as §2

[17] = A CellTox Green Cytotoxicity Assay to monitor cytotoxicity in HepG2 cells - 0 hour (AID 1224882); note: nearly all actives have a fitted effect of over 35% in size
Procedure, shortened: as §5

[18] = A CellTox Green Cytotoxicity Assay to monitor cytotoxicity in HepG2 cells - 32 hour (AID 1224883); note: nearly all actives have a fitted effect of over 50% in size
Procedure, shortened: as §5

[19] = A CellTox Green Cytotoxicity Assay to monitor cytotoxicity in HEK293 cells - 8 hour (AID 1224884); note: nearly all actives have a fitted effect of over 35% in size
Procedure, shortened: as §2

[20] = qHTS RealTime-Glo MT Cell Viability Assay in HepG2 cells - 24 hour (AID 1224867); note: nearly all actives have a fitted effect of over 50% in size
Procedure, shortened: as §6
% is set by controls: 0 for no effect and ±100 for the full control effect.

Clc1cccc(Cl)c1Cl
inactive: Potency [1] | activity change, positive = activation [2] 0.683% | Potency [3] | Potency [4] | outcome [5] | Potency [6] | outcome [7] | outcome [8] | max response [9] 14.5% | Potency [10] | Potency [11] | outcome [12] | Potency [13] | Potency [14] | outcome [15] | Potency [16] | Potency [17] | Potency [18] | Potency [19]

COC(=O)c1ccccc1N
inactive: Potency [1] | activity change, positive = activation [2] 4.73% and 5.15% | Potency [3] | Potency [4] | outcome [5] | Potency [6] | outcome [7] | max response [9] 1.4% and 10.1% | Potency [10] | Potency [11] | outcome [12] | Potency [13] | Potency [14] | outcome [15] | Potency [16] | Potency [17] | Potency [18] | Potency [19]

COC(=O)NS(=O)(=O)c1ccc(N)cc1
inactive: Potency [1] | activity change, positive = activation [2] 6.12% and 0.416% | Potency [3] | Potency [4] | outcome [5] | Potency [6] | outcome [7] | outcome [8] | max response [9] 15.7% and 20.4% | Potency [10] | Potency [11] | outcome [12] | Potency [13] | Potency [14] | Potency [16] | Potency [17] | Potency [18] | Potency [19]

Cn1cc(-c2ccccc2)c(=O)c(-c2cccc(C(F)(F)F)c2)c1
inactive: Potency [1] | activity change, positive = activation [2] -9.79% and -18.6% | outcome [20] | Potency [3] | Potency [4] | outcome [5] | Potency [6] | outcome [7] | outcome [8] | Potency [10] | Potency [11] | outcome [12] | Potency [13] | Potency [14] | Potency [16] | Potency [17] | Potency [18] | Potency [19]

BrCCBr
inactive: Potency [1] | activity change, positive = activation [2] 3.43% and 4.88% | outcome [20] | Potency [3] | Potency [4] | outcome [5] | Potency [6] | outcome [7] | outcome [8] | max response [9] 4.67% and 8.82% | Potency [10] | Potency [11] | outcome [12] | Potency [13] | Potency [14] | Potency [16] | Potency [17] | Potency [18] | Potency [19]

CC(C)OC(=O)Nc1cccc(Cl)c1
inactive: Potency [1] | activity change, positive = activation [2] 3.6% | outcome [20] | Potency [3] | Potency [4] | outcome [5] | Potency [6] | outcome [7] | outcome [8] | max response [9] -5.94% and -18% | Potency [10] | Potency [11] | outcome [12] | Potency [13] | Potency [14] | outcome [15] | Potency [16] | Potency [17] | Potency [18] | Potency [19]
